High-throughput results: PubChem BioAssay, Sanford-Burnham Center for Chemical Genomics
An excerpt weighted towards active compounds, which were near 4% of everything screened.
HIF-2a inh – HIF-2a inhibition | 786-0 RCC cells HIF-2a reporter, luciferase luminescence, overnight | inhibition, % at 18.8 µM | 0.72% of 360,000 active;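 active = inhibition of the luminescence signal of 40% or more relative to plate controls, in a single-dose primary screen at 18.75 µM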
KKLEB cytotox – reduces viability of KKLEB cystic fibrosis airway cells. 0.36% of 360,000 active. activity change (cytotoxicity), % at 5 µM. KKLEB CF airway cells viability, ATPlite luminescence, overnight; hits give low values; cells stimulated with P. aeruginosa culture filtrate;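 active = corrected activity change at or below -50% at 5 µM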
CF NFkB inh – blocks PAF-induced NF-kB reporter in cystic fibrosis cells; KKLEB NF-kB-GFP reporter, GFP fluorescence overnight; inhibition, % at 5 µM; 0.86% of 360,000 active; AID 588850;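 active = at least 50% inhibition at 5 µM, scaled per plate between neutral and stimulator controls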;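 also: PAF is a Pseudomonas aeruginosa culture filtrate used as stimulus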
Peg3 promoter – reduces Peg3 promoter-driven luciferase expression in HeLa | HeLa PEG-Prom luciferase reporter, luminescence, overnight | inhibition, % at 20 µM | 1.7% of 360,000 active;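 active = inhibition of at least 50% at 20 µM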
TWEAK Fn14 block – blocks TWEAK-Fn14 interaction in a reporter cell assay | 2% of 360,000 active | AID 1159606 | inhibition, % at 10 µM | TWEAK-stimulated Fn14 reporter cells, luciferase luminescence, 8 h; in the data active = inhibition above about 50%
TROY signal inh – TROY signaling inhibition | Q293 LMP1-TROYcd NF-kB luciferase reporter, 4 h | inhibition, % at 10 µM | 0.98% of 360,000 active | AID 1347056;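 active = compounds whose plate-normalised and pattern-corrected inhibition of the luciferase reporter signal at the single screening dose is 50% or more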
Of the large screens only hits and unclear results are named; the others gave an inactive call.

COC(=O)Cn1nnnc1-c1nc2cc(C)c(C)cc2[nH]c1=O	none (no result: KKLEB cytotox, CF NFkB inh, Peg3 promoter)
COc1ccc(-c2cc(C(=O)O)c(C)o2)cc1OC	TWEAK Fn14 block 97.9, TROY signal inh 59.5
Fc1ccc(-c2nnc(-c3ccc(Cl)cc3Cl)o2)cc1	KKLEB cytotox -55.0, TWEAK Fn14 block 56.2
O=C(O)c1cc2ccccc2c(N=Nc2cccnc2)c1O	HIF-2a inh 73, Peg3 promoter 55
O=C(CCC(=O)N1CCOc2ccccc21)NCCN1CCOCC1	none
O=C(NCCc1c[nH]c2ccccc12)OCCCCOC(=O)NCCc1c[nH]c2ccccc12	TWEAK Fn14 block 74.2, TROY signal inh 70.8
CCOc1ccccc1NC(=O)c1c(NC(=O)CCC(=O)O)sc2c1CCCCC2	none
Cc1ccc(C)c(N(CC(=O)NC2CCCC2)C(=O)c2csnn2)c1	none
O=C(Nc1ccc(Cl)c([N+](=O)[O-])c1)c1ccco1	none
COc1cccc(-c2cc3nc4c(c(NCC(C)(C)CN(C)C)n3n2)CCCC4)c1	TWEAK Fn14 block 61.1, TROY signal inh 80.9
NC(=S)n1[nH]c(-c2ccc([N+](=O)[O-])cc2)c(N=Nc2cccc([N+](=O)[O-])c2)c1=O	TWEAK Fn14 block 71, TROY signal inh 64
Cc1ccc2c(n1)sc1c(-c3ccc(Br)cc3)c(C#N)c(N)nc12	Peg3 promoter 55.9
COc1ccc(C(=O)NCCn2cc(SCC(=O)NCC3CCCO3)c3ccccc32)cc1 (stereo not drawn)	TWEAK Fn14 block 84.5, TROY signal inh 59.2
COc1cc2c3nnc(-c4ccc(F)cc4)c-3cn(Cc3cccc(C)c3)c2cc1OC	KKLEB cytotox -76.8, Peg3 promoter 100.2
CN(C)CCOC1(Cc2ccc(F)cc2)CCC(C(C)(C)C)CC1 (stereo not drawn)	none
Cc1cccc(Nc2ccncc2S(N)(=O)=O)c1	TWEAK Fn14 block 70
COc1cc(N(C(=O)Cc2cccs2)C(C(=O)NC2CCCCC2)c2ccc(C)cc2)ccc1-n1cnnn1 (stereo not drawn)	KKLEB cytotox -56.4, CF NFkB inh 66.8
COc1ccc(CCNC(=O)C2COc3ccccc3O2)cc1OC (stereo not drawn)	TWEAK Fn14 block 93
CCCNC(=O)C1(C)CCN(Cc2cc(C(F)(F)F)ccc2Cl)C1 (stereo not drawn)	none
Oc1ccc(Cl)cc1CNCC1CCCCC1	none
CCCCC1Cc2[nH][nH]c(=O)c2C(c2ccc(F)cc2)O1 (stereo not drawn)	none (no result: KKLEB cytotox, CF NFkB inh, Peg3 promoter)
COc1ccc(/C=N/NC(=O)c2cccnc2)cc1CSc1nc2ccccc2s1	TWEAK Fn14 block 52, TROY signal inh 50
CCOC(=O)C1(Cc2ccccc2C)CCCN(C(=O)c2ccc(C(C)=O)s2)C1 (stereo not drawn)	none
O=C(NNC(=O)c1ccc2ccccc2c1)c1cccc(Cl)c1	none
Cc1ccccc1N=CC1=C(O)c2ccccc2C1=O	KKLEB cytotox -59.6, TWEAK Fn14 block 105.8, TROY signal inh 77.9
Cc1ccc(NC(=O)c2cc(S(=O)(=O)N3CCCCC3)ccc2N2CCOCC2)c(C)c1	none
C/C(=N\Nc1ncnc2sc(C)c(C)c12)c1ccccn1	Peg3 promoter 84, TWEAK Fn14 block 73
COc1cccc(C(C(=O)NCc2ccccc2)N2CCN(C(=O)C3CCCO3)CC2)c1OC (stereo not drawn)	none (no result: KKLEB cytotox, CF NFkB inh, Peg3 promoter, TWEAK Fn14 block, TROY signal inh)
O=C(/C=C/c1ccc(Cl)c([N+](=O)[O-])c1)Nc1ccc(NC(=O)c2ccco2)cc1	Peg3 promoter 61
CCN([C@H](CO)CC(C)C)S(=O)(=O)c1ccccc1	none
CC(C)C1CC(CCNCc2ccc(N(C)C)cc2)(c2ccccc2)CCO1 (stereo not drawn)	Peg3 promoter 58.9
CCN1CCN(Cc2ccc(NC(=O)c3cc(NC(=O)c4ccc5n[nH]nc5c4)cc(OC)c3)cc2C(F)(F)F)CC1	none
Cc1cc(C)n2nc(C(=O)OCC(=O)N(C)CC(=O)Nc3ccccc3Cl)nc2n1	none
CCCc1cc(=O)oc2cc(OCC(=O)NCCc3c[nH]c4ccccc34)ccc12	Peg3 promoter 57
CC(=O)Nc1ccc(C(=O)N2CCCCC2c2cc(C(=O)Nc3ccccc3Cl)no2)cc1 (stereo not drawn)	none
O=[N+]([O-])/C=C/c1cn(Cc2ccc(F)cc2)c2ccccc12	Peg3 promoter 53
CCOC(=O)C(=O)NCC(c1cccs1)S(=O)(=O)c1ccc(Cl)cc1 (stereo not drawn)	none
COc1ccc(OC)c(C(c2c(O)nc(SC)[nH]c2=O)c2c(O)nc(SC)[nH]c2=O)c1	none
COc1ccc(C2CC(=O)N(C)c3ccccc3S2)cc1 (stereo not drawn)	TWEAK Fn14 block 70, TROY signal inh 57
CN=c1scc(C)n1/N=C/c1cc(Br)c(O)c(Br)c1	none
CN1C2CCC1CC(OC(=O)C(CO)c1ccccc1)C2 (stereo not drawn)	none
CC(C)C(CCNC1CCN(C)CC1)c1ccc(Cl)cc1 (stereo not drawn)	Peg3 promoter 100
COc1ccc(-n2c(=S)[nH]c3cc(C(=O)Nc4ccc(C)c(F)c4)ccc3c2=O)c(OC)c1	TWEAK Fn14 block 54
CN(C(=O)CN1C(=O)c2ccccc2S1(=O)=O)C1CCCCC1	TWEAK Fn14 block 70.3, TROY signal inh 74.9
Cc1n(CC(O)COC2CCCCC2)c2ccccc2[n+]1C (stereo not drawn)	TWEAK Fn14 block 76 (no result: TROY signal inh)
Cc1sc(NC(=S)NC(=O)c2ccco2)c(C#N)c1C	none
O=C(CNC(=O)c1ccc(-c2ccccc2)cc1)Nc1cccc(CO)c1	none
C=CCN1C(=O)N(CC=C)c2cccc3cccc1c23	TROY signal inh 65.5
COc1ccc(S(=O)(=O)N2CCCCC2c2cc(C(=O)NCc3cccnc3)no2)cc1 (stereo not drawn)	none
CC(=O)OCC(=O)[C@@]1(O)CC[C@H]2[C@@H]3CCC4=CC(=O)CC[C@]4(C)[C@H]3[C@@H](O)C[C@@]21C	CF NFkB inh 64
COC(=O)c1ccc(CNC(=O)C2CCC(=O)N(CCc3ccccn3)C2)cc1 (stereo not drawn)	none
COc1ccc(C(CNC(=O)CNC(=O)c2cccc(C)c2)N2CCCCC2)cc1 (stereo not drawn)	none
Cc1ccc(NC(=O)CSc2cn[nH]n2)cc1	none
CC(C)Sc1nc(SCC(=O)NCc2ccco2)c2c3c(sc2n1)COC(C)(C)C3	TWEAK Fn14 block 79.2, TROY signal inh 78.6
CCOC(=O)COc1ccc(Br)cc1/C=C\c1[nH]c(=O)[nH]c(=O)c1[N+](=O)[O-]	TWEAK Fn14 block 74.3
Cc1cc(Oc2nc3ccccn3c(=O)c2/C=C(\C#N)C(=O)NC2CCS(=O)(=O)C2)ccc1Cl (stereo not drawn)	Peg3 promoter 66.5
Cc1cc(C)n(CCNC(=O)[C@H]2O[C@@H](n3ccc(N)nc3=O)[C@H](O)[C@@H]2O)n1	none
CN1CCN(c2nc(-c3ccc(C(C)(C)C)cc3)nc3ccccc23)CC1	TWEAK Fn14 block 85, TROY signal inh 78
CCN(CC)c1ccc(NC(=O)Cn2c(C(C)NC(=O)c3ccc(C)cc3)nc3ccccc32)cc1 (stereo not drawn)	Peg3 promoter 99.4
Cc1ccc(-c2nc3ccc([N+](=O)[O-])cc3[nH]2)cc1	TWEAK Fn14 block 51
CCOc1ccc2nc(SC3CC(=O)N(c4ccc(C)cc4)C3=O)sc2c1 (stereo not drawn)	Peg3 promoter 89
O=C(C[C@@H]1C/C=C\CCCC(=O)OC[C@@H]2CCCN2C1=O)N[C@H](CO)Cc1ccccc1	none
